In the supplement of paper PMC12645437, “Orthogonal IMiD-Degron Pairs Induce Selective Protein Degradation in Cells” (ACS Chemical Biology, 2025):
Over roughly 8,300 sequences, “log2 fold change of degron read counts, EGFP-low vs EGFP+ sorted cells (limma voom), compound-induced degradation” has its median near -1.1; the highest 2% begin near 3.2. The entries come from a sample that favours the highest values as a whole.

Target: T1, CRBN, Q96SW2
T1 chain: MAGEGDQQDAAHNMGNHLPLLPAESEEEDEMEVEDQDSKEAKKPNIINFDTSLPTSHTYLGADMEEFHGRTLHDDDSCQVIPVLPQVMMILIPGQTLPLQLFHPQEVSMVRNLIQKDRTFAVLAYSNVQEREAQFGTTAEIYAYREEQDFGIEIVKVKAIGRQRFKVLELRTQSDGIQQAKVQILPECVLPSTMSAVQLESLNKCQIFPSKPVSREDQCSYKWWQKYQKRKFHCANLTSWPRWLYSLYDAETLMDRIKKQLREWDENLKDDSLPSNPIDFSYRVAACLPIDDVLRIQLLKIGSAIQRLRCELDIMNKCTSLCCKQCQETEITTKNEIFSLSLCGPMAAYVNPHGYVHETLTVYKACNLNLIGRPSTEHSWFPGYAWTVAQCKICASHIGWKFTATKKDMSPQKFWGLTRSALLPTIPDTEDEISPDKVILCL
Assay: log2 fold change of degron read counts, EGFP-low vs EGFP+ sorted cells (limma voom), compound-induced degradation; higher = more compound-induced degradation of the degron-EGFP fusion; degrons are variants of IKZF1/3 zinc finger 2; compound dose not given here
Details: Jurkat, 18 h

[1] = compound: compound 19 (5-tert-butyl-thalidomide)
[2] = compound: compound 22 (5-morpholino-thalidomide)
[3] = compound: compound 33 (diphenyl IMiD analogue)
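Also: pooled lentiviral library of zinc finger degron-EGFP fusions in mCherry-positive Jurkat cells, FACS-sorted after compound exposure, with degron abundance counted by next-generation sequencing.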

Sequence | log2 fold change of degron read counts [1] | log2 fold change of degron read counts [2] | log2 fold change of degron read counts [3] | log2 fold change of degron read counts (compound: thalidomide)
FVCPICGRLFTQKGNLLRHIKL [46F_47V_49P_50I_52G_53R_54L_55F_67L_, Q9UKT9] | -1.24 | -0.36 | 0.85 | 1.08
LVCNQCGFKCTQKGNLLRHIKL [46L_47V_49N_50Q_52G_53F_54K_55C_67L_, Q9UKT9] | -2.22 | -2.27 | -2.4 | -0.986
FFCSVCGHHFTQKGNLLRHIKL [46F_47F_49S_50V_52G_53H_54H_55F_67L_, Q9UKT9] | -2.1 | -2.74 | -2.17 | -1.83
FCCNQCGHNFTQKGNLLRHIKL [46F_47C_49N_50Q_52G_53H_54N_55F_67L_, Q9UKT9] | -2.54 | -3.15 | -2.94 | -2.37
FHCPVCGAMFTQKGNLLRHIKL [46F_47H_49P_50V_52G_53A_54M_55F_67L_, Q9UKT9] | 1.4 | 1.46 | 1.42 | -0.0518
FYCNQCGRRFTQKGNLLRHIKL [46F_47Y_49N_50Q_52G_53R_54R_55F_67L_, Q9UKT9] | -2.62 | -2.54 | -2.6 | -2.29
LFCPICGFVCTQKGNLLRHIKL [46L_47F_49P_50I_52G_53F_54V_55C_67L_, Q9UKT9] | 3.02 | 2.99 | 1.66 | 1.45
FLCNVCGAQFTQKGNLLRHIKL [46F_47L_49N_50V_52G_53A_54Q_55F_67L_, Q9UKT9] | -2.31 | -2.24 | -0.00793 | -0.809
FWCPVCGARFTQKGNLLRHIKL [46F_47W_49P_50V_52G_53A_54R_55F_67L_, Q9UKT9] | 2.67 | 3.51 | 1.2 | 1.26
FTCPVCGARFTQKGNLLRHIKL [46F_47T_49P_50V_52G_53A_54R_55F_67L_, Q9UKT9] | 0.934 | 2.59 | 1.76 | 2.95
FKCPVCGARFTQKGNLLRHIKL [46F_47K_49P_50V_52G_53A_54R_55F_67L_, Q9UKT9] | -1.78 | -2.92 | -2.71 | -1.48
FQCPVCGALFTQKGNLLRHIKL [46F_47Q_49P_50V_52G_53A_54L_55F_67L_, Q9UKT9] | -1.05 | 1.65 | 1.66 | 3.5
FFCPVCGALFTQKGNLLRHIKL [46F_47F_49P_50V_52G_53A_54L_55F_67L_, Q9UKT9] | 1.62 | 1.64 | 1.45 | 0.0806
FCCPVCGADFTQKGNLLRHIKL [46F_47C_49P_50V_52G_53A_54D_55F_67L_, Q9UKT9] | 0.844 | 0.509 | 1.45 | 0.741
FLCPVCGARFTQKGNLLRHIKL [46F_47L_49P_50V_52G_53A_54R_55F_67L_, Q9UKT9] | -0.179 | -0.342 | 0.651 | 1.68
FGCPVCGARFTQKGNLLRHIKL [46F_47G_49P_50V_52G_53A_54R_55F_67L_, Q9UKT9] | 3.6 | 2.1 | -0.116 | 1.03
FRCPVCGARFTQKGNLLRHIKL [46F_47R_49P_50V_52G_53A_54R_55F_67L_, Q9UKT9] | -1.26 | -1.08 | -0.255 | 0.153

Sequence | log2 fold change of degron read counts [1] | log2 fold change of degron read counts [2] | log2 fold change of degron read counts [3] | log2 fold change of degron read counts (compound: thalidomide)
FVCPVCGALFTQKGNLLRHIKL [46F_47V_49P_50V_52G_53A_54L_55F_67L_, Q9UKT9] | -1.75 | 0.353 | 1.26 | 0.951
FQCPVCGADFTQKGNLLRHIKL [46F_47Q_49P_50V_52G_53A_54D_55F_67L_, Q9UKT9] | -0.246 | 1.22 | 2.37 | 3.4
FVCPVCGADFTQKGNLLRHIKL [46F_47V_49P_50V_52G_53A_54D_55F_67L_, Q9UKT9] | -0.973 | 0.651 | 1 | 1.76
FFCNVCGAYFTQKGNLLRHIKL [46F_47F_49N_50V_52G_53A_54Y_55F_67L_, Q9UKT9] | -0.163 | 0.227 | 0.144 | -1.05
FMCEICGRNFTQKGNLLRHIKL [46F_47M_49E_50I_52G_53R_54N_55F_67L_, Q9UKT9] | -2.42 | -2.71 | -0.582 | -1.02
FFCSVCGHWFTQKGNLLRHIKL [46F_47F_49S_50V_52G_53H_54W_55F_67L_, Q9UKT9] | -1.15 | -1.58 | -1.38 | -1.26
FTCPICGHLFTQKGNLLRHIKL [46F_47T_49P_50I_52G_53H_54L_55F_67L_, Q9UKT9] | -2.23 | -2.6 | -1.44 | -1.57
FMCPVCGARFTQKGNLLRHIKL [46F_47M_49P_50V_52G_53A_54R_55F_67L_, Q9UKT9] | -0.509 | 0.0794 | 1.25 | 0.719
FACPVCGARFTQKGNLLRHIKL [46F_47A_49P_50V_52G_53A_54R_55F_67L_, Q9UKT9] | 3.49 | 2.28 | -0.0911 | 1.06
FVCPVCGARFTQKGNLLRHIKL [46F_47V_49P_50V_52G_53A_54R_55F_67L_, Q9UKT9] | 0.0453 | 2.18 | 0.744 | 2.8
FCCPVCGARFTQKGNLLRHIKL [46F_47C_49P_50V_52G_53A_54R_55F_67L_, Q9UKT9] | 2.31 | 2.41 | 1.79 | 2.26
FFCPVCGARFTQKGNLLRHIKL [46F_47F_49P_50V_52G_53A_54R_55F_67L_, Q9UKT9] | 3.35 | 3.29 | 1.72 | 1.35
FECPVCGARFTQKGNLLRHIKL [46F_47E_49P_50V_52G_53A_54R_55F_67L_, Q9UKT9] | 0.67 | -0.349 | 1.42 | 2.94
FQCPVCGARFTQKGNLLRHIKL [46F_47Q_49P_50V_52G_53A_54R_55F_67L_, Q9UKT9] | -0.395 | 2.27 | 1.08 | 3.63
FHCPVCGARFTQKGNLLRHIKL [46F_47H_49P_50V_52G_53A_54R_55F_67L_, Q9UKT9] | 1.99 | 2.23 | 0.971 | 0.937
FDCPVCGARFTQKGNLLRHIKL [46F_47D_49P_50V_52G_53A_54R_55F_67L_, Q9UKT9] | 3.12 | 1.66 | 1.4 | 2.71
